# A selection: hits, their analogues and other compounds. The true share with any hit is near 3.1%.
# TR SRC2 fluor cs – alters Texas Red total fluorescence, flagging assay interference; TRb/SRC2 Texas Red total fluorescence interference; Potency, µM (doses to about 106 µM), for the others: at the top dose fluorescence change, negative = quenching; 0.29% of 280,000 active; active = well fitted curve in either direction with a large enough effect; inconclusive = small, poorly fitted or top-dose-only effect
#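 Human TRβ ligand-binding domain (0.6 uM) and Texas Red SRC2 peptide (20 nM) in Tris buffer with 1 uM T3 and 5% DMSO were incubated with pinned compound for 5 hr at ambient temperature. Total fluorescence was computed as S + 2P (555/632 nm).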
# Tau fluor counter – counter-screen for tau fibril formation inhibitors | tau K18 P301L Alexa594 fluorescence, heparin fibrillization | Potency, µM (titrated, usually from 57.7 µM), inactives show at the top dose activity change, negative = decrease | 0.93% of 280,000 active; also: nearly all actives have a fitted effect of over 55% in size
#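 Human K18 P301L tau (15 uM unlabeled plus 0.24 uM Alexa 594-labeled, final) in 100 mM sodium acetate pH 7 was mixed with compound and 20 uM heparin and incubated 6 hr at 37 C.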
# TRb SRC2 PPI – disrupts binding of human TR beta to SRC2; P10828; TRbeta-SRC2 peptide binding, fluorescence polarization; receptor liganded with 1 µM T3; Potency, µM (top dose mostly 106 µM), for the others: top-dose activity change, negative = inhibition, hits mostly inhibitors; 0.065% of 280,000 active; AID 1469;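 also: plate controls were bound peptide for no effect and peptide without receptor for full effect; nearly all actives have a fitted effect of over 50% in size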
# Target sequence (P10828 whole entry, looked up): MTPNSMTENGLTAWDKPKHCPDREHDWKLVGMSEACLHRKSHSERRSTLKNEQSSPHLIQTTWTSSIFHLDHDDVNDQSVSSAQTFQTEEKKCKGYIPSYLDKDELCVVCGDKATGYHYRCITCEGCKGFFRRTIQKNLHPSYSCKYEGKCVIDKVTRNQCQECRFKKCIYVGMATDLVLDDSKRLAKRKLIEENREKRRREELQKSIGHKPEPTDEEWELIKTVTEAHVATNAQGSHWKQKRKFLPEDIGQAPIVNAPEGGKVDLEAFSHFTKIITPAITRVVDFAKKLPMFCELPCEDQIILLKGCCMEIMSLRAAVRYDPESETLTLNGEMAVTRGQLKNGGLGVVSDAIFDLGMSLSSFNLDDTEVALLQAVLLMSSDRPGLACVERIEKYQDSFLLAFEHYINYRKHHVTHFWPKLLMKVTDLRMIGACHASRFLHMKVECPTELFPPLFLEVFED
#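 A fluorescence polarization screen tested compounds at multiple concentrations against complex formation between 0.6 uM TRb ligand-binding domain and 20 nM Texas Red SRC2 peptide, with 1 uM T3 present; readout after 5 hr.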
# Tau fibril FP – tau fibrillization inhibition (FP); Potency, µM (top dose mostly 57.7 µM), for the others: top-dose activity, negative = inhibition, hits mostly inhibitors; AID 1468; P10636; K18 P301L tau heparin fibrillization, Alexa594 FP, 6 h; 0.39% of 280,000 active; also: nearly all actives have a fitted effect of over 55% in size
# Target sequence (P10636 561-689 P618L limits assumed): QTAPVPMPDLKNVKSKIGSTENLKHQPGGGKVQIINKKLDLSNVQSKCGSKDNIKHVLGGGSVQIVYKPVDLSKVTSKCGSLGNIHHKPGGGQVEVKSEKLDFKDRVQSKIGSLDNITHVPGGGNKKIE
#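 Read-out: fluorescence polarization of Alexa 594-labeled tau (0.24 uM), 555 nm excitation, 632 nm emission. Mixtures held 15 uM unlabeled K18 P301L, compound and 20 uM heparin, pH 7 acetate buffer, incubated 6 hr at 37 C.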
# Tau ThT inhib – blocks human tau fibril formation measured by thioflavin T. Potency, µM (top dose mostly 57.4 µM), without a hit: at the highest dose activity, negative = inhibition, usual class: inhibitors. P10636. 2.1% of 270,000 active. AID 1460. recombinant tau K18 P301L (four-repeat tau fragment), heparin-induced fibrillization, ThT fluorescence; also: nearly all actives have a fitted effect of over 55% in size
#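 K18 P301L tau (15 uM + 0.24 uM Alexa 594-tagged), heparin 20 uM, NaOAc pH 7, 6 h 37 C; ThT 30 uM, 1 h RT, ex 450/em 510 nm.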
# Starred values were filed as active, the others as inactive; ? = inconclusive; nt = no result shown; [ ] = remark or other dose. Unless noted, calls follow the shape of the dose curve; as a rule, active = well fitted curve in the direction sought with a large enough effect; inconclusive = small, poorly fitted or top-dose-only effect, or another doubt; inactive = no such curve, though single readings can be large; an effect the other way counts as inactive or inconclusive. Unless noted, % is scaled to controls: 0 for no effect and ±100 for the full control effect; potency is read from the fitted curve at half-maximal effect.
SMILES,TR SRC2 fluor cs,Tau fluor counter,TRb SRC2 PPI,Tau fibril FP,Tau ThT inhib
Cc1[nH]c2ccc(Br)cc2c1CCNC(=O)c1cc2ccccc2oc1=O,-15%,?,4%,?,?
Cc1cccc2cc(C(c3nnnn3CC3CCCO3)N3CCc4ccccc4C3)c(=O)[nH]c12 (configuration not stated),3%,-1%,3%,-4%,?
O=C(NCc1nc(-c2ccc(C(F)(F)F)cc2)no1)Nc1ccc(OC(F)(F)F)cc1,-2%,-15%,-2%,7.9µM*,nt
CCOC(=O)N1CCC(Nc2c(Nc3cccc(CC)c3)c(=O)c2=O)CC1,0%,14µM*[quencher],-26%,?,?
CC(/C=N/NC(=O)c1cccc([N+](=O)[O-])c1)=C\c1ccccc1,2%,-13%,-34%,6%,-12%
Cc1cc(NS(=O)(=O)c2ccc(Nc3nc(-c4sc(NC(=O)c5ccccc5)nc4C)cs3)cc2)no1,-27%,16µM*[quencher],-5%,11%,20µM*
Oc1ccc(NC(=S)Nc2ccc(O)cc2)cc1,-4%,?,?,?,10µM*
COc1ccc(Nc2ncc3c(n2)CCN(Cc2ccccc2C)C3)c(OC)c1,-1%,?,-13%,?,?
CC1CCN(S(=O)(=O)c2ccc3c(c2)N(CC(=O)O)C(=O)CO3)CC1,-2%,-7%,-1%,-3%,1%
CN(C)c1ccc(/C=N\NC(=O)c2cccc3cc[nH]c23)cc1,-6%,?,6%,0%,10µM*
COc1ccc(CNC(=O)CCCN2C(=O)c3cccnc3Oc3ccc(Cl)cc32)cc1,6%,-10%,4%,-1%,-3%
COc1c(-c2ccc(O)cc2)oc2cc(O)cc(O)c2c1=O,-5%,-12%,2%,5%,-17%
CC(C)CC1=NN2C(=N)/C(=C\c3coc4ccccc4c3=O)C(=O)N=C2S1,-22%,?,22%,?,32µM*
Cc1oc2ncn(C)c(=O)c2c1C(=O)N1CCN(c2ccc(Cl)cc2)CC1,-7%,-6%,2%,-1%,-4%
C#CCN1C(=O)S/C(=C/C=C/c2ccc(N(C)C)cc2)C1=O,?,20%,?,?,1.6µM*
COc1cc(N)c(Cl)cc1C(=O)CCC1CCN(CCNS(C)(=O)=O)CC1,-1%,-8%,7%,-6%,-1%
COc1ccc(/C=C2/SC(c3ccc(C)cc3)=NC2=O)cc1OC,-3%,?,-5%,?,14µM*
O=C(O)CC/C(=C\c1ccc(Cl)c([N+](=O)[O-])c1)c1nc2ccccc2s1,-1%,10%,7%,9%,12%
O=C(Cl)c1ccc(C(=O)Cl)cc1,-4%[201 µM],nt,5%[201 µM],nt,nt
Oc1ccc(/C=N/Nc2ccc(C(F)(F)F)cn2)cc1,-3%,11µM*[quencher],1%,21%,?
CC1CCCC/C1=N\Nc1ccc(S(N)(=O)=O)cc1[N+](=O)[O-] (configuration not stated),-1%[53 µM],-9%,-6%[53 µM],11%,16µM*
Cc1ccc(C2c3[nH]c4ccccc4c3CCN2C(=O)CSc2ccccc2)cc1 (configuration not stated),-1%,-14%,-2%,-1%,-7%
Cc1ccc(-n2sc3ccccc3c2=O)cc1S(=O)(=O)N1CCCCC1,-3%,-19%,0%,32µM*,16µM*
CSc1ccc(S(=O)(=O)Nc2ccc(S(=O)(=O)Nc3ccc(C)cc3)cc2)cc1,-2%,?,1%,?,14%
CC1CC2(CCCCC2)Nc2ccc3ccccc3c21 (configuration not stated),-3%,-25%,0%,5%,?
SMILES,TR SRC2 fluor cs,Tau fluor counter,TRb SRC2 PPI,Tau fibril FP,Tau ThT inhib
O=C1OC(c2ccccc2)=C/C1=C/N1CCCCC1,-2%,-28%,-16%,?,28µM*
CC(=C\c1ccccc1)/C=C1/SC(=S)N(CCC(=O)Nc2ccccn2)C1=O,1%,-14%,0%,-1%,?
NC(=O)c1ccc(N2CCN(c3ccc(O)cc3)CC2)c([N+](=O)[O-])c1,-5%,-21%,6%,1%,18µM*
O=[N+]([O-])c1ccccc1NC(=S)N/N=C/c1ccc(O)c(O)c1,-13%,?,1%,2%,5.6µM*
C/C(=N/NC(=O)c1cc2ccccc2cc1O)C1C(=O)c2ccccc2C1=O,40µM*[quencher],14µM*[quencher],20%,-1%,2.5µM*
Cc1oc(-c2ccccc2Cl)nc1Cn1c(SCc2cccc(F)c2)nc2cccnc21,-3%,-24%,2%,-2%,?
Oc1ccc(-c2nc3c4c(ncn3n2)-c2ccccc2CC42CCCC2)cc1,0%,?,1%,22µM*,5%
O=C(C[n+]1ccccc1)Nc1c(Cl)cc(Cl)cc1Cl,-6%,-39%,-5%,-62%,18µM*
C=CCn1c(=O)/c(=C2/Sc3cc(OC)ccc3N2C)s/c1=C1\C(=O)N(CC)C(=S)N1C,-1%,-20%,-4%,19%,10µM*
O=[N+]([O-])c1cc(S(=O)(=O)N2CCCCCC2)ccc1F,1%,?,-4%,-7%,16µM*
CN1C(=O)C(N=Nc2ccccc2C(=O)O)N(C)C1=S (configuration not stated),0%,1%,-2%,-6%,4.5µM*
Cc1cc(C)n(CCc2nc(-c3cccs3)cs2)n1,-1%,-5%,-21%,4%,-6%
COC(=O)/C(=N/Nc1ccccc1Cl)Sc1nnc(C(O)c2ccccc2)n1-c1ccccc1 (configuration not stated),35µM*[quencher],-2%,-13%[53 µM],6%,-3%
CCSC1=NSC2=NC(=O)/C(=C\c3coc4ccccc4c3=O)C(=N)N12,-18%,?,18%,-4%,25µM*
